Bioassay records (PubChem BioAssay)
Only some compounds are listed: those with a hit (about 3.1% of all), similar ones and a draw of the others.
Mtb BioA inh: blocks M. tuberculosis BioA enzyme activity. purified M. tuberculosis BioA enzyme, plate reader. inhibition, % at 9.99 µM. hit rate 0.096% among 360,000. AID 602481; in the data active = inhibition above about 40%
FadD28 FP inh: inhibitors of Mycobacterium tuberculosis FadD28 bisubstrate binding; inhibition, % at 12.5 µM; AID 588549; hit rate 0.22% among 360,000; FadD28 bisubstrate probe binding, fluorescence polarization; in the data active = inhibition above about 8.5%, passing the limit was not always enough
SARS 3CLpro inh: SARS-CoV 3CLpro protease inhibition. P0C6X7. recombinant SARS-CoV 3CLpro, quenched FRET peptide cleavage. inhibition, % at 6 µM. hit rate 0.14% among 290,000. AID 1706; in the data active = inhibition above about 12%
FBA Mtb inh: inhibits M. tuberculosis FBA enzyme; inhibition, % at 1 µM; P9WQA3; purified M. tuberculosis FBA, fluorescence read-out; hit rate 2.3% among 360,000
Target sequence (P9WQA3 whole entry, looked up): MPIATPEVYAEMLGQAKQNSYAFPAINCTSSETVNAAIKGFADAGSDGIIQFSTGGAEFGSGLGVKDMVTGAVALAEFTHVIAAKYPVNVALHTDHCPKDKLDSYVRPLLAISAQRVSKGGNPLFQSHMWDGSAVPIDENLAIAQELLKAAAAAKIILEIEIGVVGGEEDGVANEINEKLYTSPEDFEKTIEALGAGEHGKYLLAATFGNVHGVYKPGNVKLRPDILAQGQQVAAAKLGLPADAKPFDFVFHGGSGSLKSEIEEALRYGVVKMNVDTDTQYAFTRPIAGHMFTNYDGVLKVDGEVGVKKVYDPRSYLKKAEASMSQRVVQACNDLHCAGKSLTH
GDH-TPI counter-1: inhibits GDH-TPI coupling enzymes, artifact for Mtb FBA screen | GDH-TPI coupled enzyme counterscreen, NADH absorbance | inhibition, % at 4.8 µM | hit rate 1.2% among 360,000; in the data active = inhibition above about 30%
Mtb FBA inh conf: confirmation of M. tuberculosis fructose-bisphosphate aldolase inhibitors; hit rate 78% among 5,600; purified M. tuberculosis FBA, fluorescence read-out; shares compounds with FBA Mtb inh; inhibition, % at 1 µM
GDH-TPI counter-2: GDH-TPI inhibition counter-screen for FBA inhibitors; shares compounds with FBA Mtb inh; GDH-TPI coupled enzyme counterscreen, fluorescence; inhibition, % at 1 µM; hit rate 81% among 5,600; in the data active = inhibition above about 10%
Large screens that a line does not name were inactive (follow-up assays come after a bar, where shown). Rule as the data show it, unless noted: active = inhibition above about 27%; inactive = the rest.

CCOC(=O)c1c(N)n(Cc2ccco2)c2nc3ccccc3nc12	FBA Mtb inh 77 | Mtb FBA inh conf 198 | GDH-TPI counter-2 172
COc1cccc(Oc2ccc(OC)cc2C(=O)O)c1	none
Cc1ccsc1/C=N/NC(=O)c1sccc1C	none
Cc1c2cnccc2c(C)c2c1oc1ccccc12	FBA Mtb inh 43 (no result: Mtb BioA inh, SARS 3CLpro inh) | Mtb FBA inh conf 115 | GDH-TPI counter-2 94
Cc1ccc(S(=O)(=O)NCC[C@@H]2CC[C@@H](NC(=O)NC(C)C)[C@@H](CO)O2)cc1	none (no result: FadD28 FP inh, SARS 3CLpro inh, FBA Mtb inh, GDH-TPI counter-1)
CC(=O)Oc1ccc(-c2cc3c(OC(C)=O)cc(OC(C)=O)cc3oc2=O)cc1	FBA Mtb inh 92 (no result: SARS 3CLpro inh) | Mtb FBA inh conf 171 | GDH-TPI counter-2 195
O=C(c1ccc2nc3ccccc3c(=O)n2c1)N1CCN(Cc2ccc3c(c2)OCO3)CC1	FBA Mtb inh 69 | Mtb FBA inh conf inactive | GDH-TPI counter-2 inactive
C#CCOc1ccc2c3c(c(=O)oc2c1)CCCC3	FBA Mtb inh 46 | Mtb FBA inh conf active | GDH-TPI counter-2 active
CCC(=O)Nc1c(S(=O)(=O)c2ccc(C)cc2)c2nc3ccccc3nc2n1C(C)c1ccccc1 (stereo not given)	FBA Mtb inh 58 (no result: Mtb BioA inh) | Mtb FBA inh conf 50 | GDH-TPI counter-2 30
CCOC(=O)C1CCCN(C(=O)c2cc3cc4ccc(OC)cc4nc3o2)C1 (stereo not given)	FBA Mtb inh 92.1 | Mtb FBA inh conf 55.1 | GDH-TPI counter-2 32.1
C/C=C(\C)C(=O)OC1c2c(ccc3ccc(=O)oc23)OC(C)(C)C1OC(C)=O (stereo not given)	none
CCSc1nc(N)c(C#N)c(-c2ccco2)c1C#N	none
O=C(N/N=C/c1ccc(N2CCOCC2)cc1)C1COc2ccccc2O1 (stereo not given)	FBA Mtb inh 38 (no result: Mtb BioA inh) | Mtb FBA inh conf 44 | GDH-TPI counter-2 41
CCN(CC)CCNC(=O)C1CCN(S(=O)(=O)c2c(C)noc2/C=C/c2ccccc2F)CC1	none
CO[C@@H]1CN(C)C(=O)c2cc(NC(=O)NC(C)C)ccc2OC[C@@H](C)N(C)C[C@H]1C	none (no result: FadD28 FP inh, SARS 3CLpro inh, FBA Mtb inh, GDH-TPI counter-1)
COc1ccc(OC)c(CCNC(=O)c2ccc3c(c2)N(Cc2ccccc2)CCS3)c1	none
CCC(=O)N1C[C@@H](C)[C@H](OC)CN(C)C(=O)c2cc(NC(=O)c3ccc(F)cc3)ccc2OC[C@H]1C	none (no result: FadD28 FP inh, SARS 3CLpro inh, FBA Mtb inh, GDH-TPI counter-1)
C[C@H](CO)N1C[C@H](C)[C@H](CN(C)C(=O)C2CC2)Oc2cc(-c3cncnc3)ccc2S1(=O)=O	none (no result: FadD28 FP inh, SARS 3CLpro inh, FBA Mtb inh, GDH-TPI counter-1)
Cc1nn2c(=O)c(NC(=O)c3ccc(Cl)cc3)cnc2s1	FBA Mtb inh 65.0 | Mtb FBA inh conf 43.8 | GDH-TPI counter-2 28.4
C[C@@H]1CN([C@H](C)CO)C(=O)c2cc(-c3cncnc3)cnc2O[C@H]1CN(C)C(=O)c1cccc(F)c1	none (no result: FadD28 FP inh, SARS 3CLpro inh, FBA Mtb inh, GDH-TPI counter-1)
CCOC(=O)C1CCN(C(=O)c2cc3cc4cc(OC)ccc4nc3o2)CC1	FBA Mtb inh 55.4 | Mtb FBA inh conf 109.0 | GDH-TPI counter-2 98.2
Nc1nc(N2CCOCC2)nc2ccccc12	FBA Mtb inh 75 | Mtb FBA inh conf inactive | GDH-TPI counter-2 inactive
CCC(=O)Nc1c(S(=O)(=O)c2ccccc2)c2nc3ccccc3nc2n1C(C)c1ccccc1 (stereo not given)	FBA Mtb inh 73 (no result: Mtb BioA inh) | Mtb FBA inh conf 73 | GDH-TPI counter-2 68
COc1ccc2nc(COC(=O)c3ccco3)c(C(C)=O)[n+]([O-])c2c1	none
CCCn1nc(NC(=O)C2CCCO2)c2cc3cccc(C)c3nc21 (stereo not given)	FBA Mtb inh 37 | Mtb FBA inh conf 179 | GDH-TPI counter-2 149
FC(F)(F)c1nc2nc(Cl)c(Cl)nc2[nH]1	none (no result: Mtb BioA inh, SARS 3CLpro inh)
O=[N+]([O-])c1ccccc1S(=O)(=O)N1CCCC(C(F)(F)F)C1 (stereo not given)	FBA Mtb inh 41 | Mtb FBA inh conf 46 | GDH-TPI counter-2 39
COc1ccc(Cn2c(N)c(C(=O)NCc3ccco3)c3nc4ccccc4nc32)cc1	FBA Mtb inh 61 | Mtb FBA inh conf 190 | GDH-TPI counter-2 158
CCCCc1c(O)n2c(nc3ccccc32)[nH]c1=O	none
COc1ccc(-n2c(=S)[nH]c3cc(C(=O)NCc4ccco4)ccc3c2=O)c(OC)c1	none
CCCC(=O)Nc1ccc2c(c1)C(=O)N(C)[C@@H]1CC[C@@H](CC(=O)Nc3cn(C)nc3C)O[C@H]1CO2	none (no result: FadD28 FP inh, SARS 3CLpro inh, FBA Mtb inh, GDH-TPI counter-1)
